# Compounds without any hit were thinned out: in the full panel of roughly 79,000, 15% have a hit. Activity calls are given as the source filed them. No stated cut-off is given here; in the data, active means growth inhibition above about 70%; inactive means the rest.
# Assays:
# [1] = NCI Yeast Anticancer Drug Screen. Data for the rad50 strain (AID 155);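 further: 0% = growth of vehicle-only cultures of the same strain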; settings: S. cerevisiae rad50 strain growth inhibition, stronger effect = higher value
# How it was run: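 Readout: growth inhibition relative to vehicle-treated cultures. Compound exposure was carried out in a genetically defined yeast strain deficient in DNA damage repair.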
# [2] = NCI Yeast Anticancer Drug Screen. Data for the mec2-1 strain (AID 157); settings: S. cerevisiae mec2-1 strain, stronger effect = higher value
# How it was run: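 Mutant yeast (mec2-1) grown with compound; growth inhibition relative to vehicle control reported.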
# [3] = NCI Yeast Anticancer Drug Screen. Data for the sgs1 mgt1 strain (AID 161);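 further: 0% = growth of cultures given vehicle only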; settings: S. cerevisiae sgs1 mgt1 strain, stronger effect = higher value
# How it was run: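 This yeast growth screen uses a strain with defined DNA-repair lesions; compound-treated growth is compared with vehicle-treated growth.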
# [4] = NCI Yeast Anticancer Drug Screen. Data for the cln2 rad14 strain (AID 165);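 further: 0% = growth equal to vehicle treated cultures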; settings: S. cerevisiae cln2 rad14 strain, stronger effect = higher value
# How it was run: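 Readout is yeast growth inhibition versus vehicle-treated controls, using a strain with cln2 and rad14 alterations exposed to compound.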
# [5] = NCI Yeast Anticancer Drug Screen. Data for the bub3 strain (AID 167); settings: S. cerevisiae bub3 mutant strain, stronger effect = higher value
# How it was run: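 Readout: yeast growth inhibition, expressed relative to vehicle-only wells. The test organism is a mutant strain from a panel with lesions in DNA repair or checkpoint genes.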
# [6] = NCI Yeast Anticancer Drug Screen. Data for the mlh1 rad18 strain (AID 175); settings: S. cerevisiae mlh1 rad18 strain growth inhibition, stronger effect = higher value
# How it was run: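 Genetically defined yeast (DNA repair-deficient) exposed to compounds; growth inhibition determined relative to vehicle.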
# [7] = at 5.0 µM (retest, dose inferred, filed as 0.5)
# [8] = at 50.0 µM (retest, dose inferred, filed as 5.0)
SMILES,"growth inhibition [1, 7]","growth inhibition [1, 8]",growth inhibition ([1]; at 50.0 µM),"growth inhibition [2, 7]","growth inhibition [2, 8]",growth inhibition ([2]; at 50.0 µM),"growth inhibition [3, 7]","growth inhibition [3, 8]",growth inhibition ([3]; at 50.0 µM),"growth inhibition [4, 7]","growth inhibition [4, 8]",growth inhibition ([4]; at 50.0 µM),"growth inhibition [5, 7]","growth inhibition [5, 8]",growth inhibition ([5]; at 50.0 µM),"growth inhibition [6, 7]","growth inhibition [6, 8]",growth inhibition ([6]; at 50.0 µM)
COC1/C=C\C=C(/C)C(=O)NC2=CC(=O)C(NCCCl)=C(CC(C)CC(OC)C(O)C(C)/C=C(/C)C1OC(N)=O)C2=O (stereo not drawn),24% (inactive),97% (active),91% (active),49% (inactive),98% (active),92.3% (active),89% (active),99% (active),92.6% (active),88% (active),94% (active),90.4% (active),87% (active),98% (active),90.5% (active),53% (inactive),98% (active),89% (active)
C[C@@H]1CC[C@@]2(NC1)O[C@H]1C[C@H]3[C@@H]4CC[C@H]5C[C@@H](O)CC[C@]5(C)[C@H]4CC[C@]3(C)[C@H]1[C@@H]2C,45% (inactive),98% (active),92.8% (active),30% (inactive),98% (active),93.5% (active),61% (inactive),100% (active),93.9% (active),46% (inactive),99% (active),92% (active),46% (inactive),99% (active),93.5% (active),31% (inactive),98% (active),87.7% (active)
C[CH2][Sn]([CH2]C)([O]C(C)=O)[O][Sn]([CH2]C)([CH2]C)[O]C(C)=O,23% (inactive),80% (active),64% (inactive),24% (inactive),91% (active),60.1% (inactive),15% (inactive),82% (active),84.8% (active),30% (inactive),68% (inactive),86.1% (active),21% (inactive),78% (active),84.3% (active),26% (inactive),86% (active),89.1% (active)
CN(C)CCN(C)P12(Oc3ccccc3O1)Oc1c(Cl)c(Cl)c(Cl)c(Cl)c1O2,-8% (inactive),6% (inactive),99% (active),9% (inactive),14% (inactive),99.2% (active),-10% (inactive),9% (inactive),99% (active),-19% (inactive),22% (inactive),99.1% (active),-10% (inactive),12% (inactive),99.1% (active),0% (inactive),16% (inactive),97.6% (active)
CSc1ccc2c(c1)c(CCN)c(C)n2Cc1ccccc1Cl,3% (inactive),100% (active),99.5% (active),0% (inactive),100% (active),99.5% (active),12% (inactive),99% (active),99.3% (active),-31% (inactive),98% (active),98.5% (active),-7% (inactive),99% (active),99.5% (active),13% (inactive),99% (active),99.4% (active)
NC(Cc1c[nH]c2ccccc12)P(=O)(O)O (stereo not drawn),-1% (inactive),37% (inactive),38.1% (inactive),0% (inactive),87% (active),13.4% (inactive),3% (inactive),29% (inactive),-7.75% (inactive),1% (inactive),96% (active),22.9% (inactive),-9% (inactive),98% (active),-0.8% (inactive),-9% (inactive),47% (inactive),26% (inactive)
